# Test results as given in PubChem BioAssay AID463173 (ICCB-Longwood Screening Facility, Harvard Medical School, 2010).
# The campaign covered roughly 52,000 compounds. About 4,300 (8.3%) were called active. What follows is part of a selection rich in actives, with near analogues and random picks from the rest. A number with no mark means an inactive call. Rule as the data show it: active = survival mostly below about 52% (no sharp cut-off); inactive = mostly above about 56%.
# System: DeltatarO mutant
# Assay: S. aureus survival, RN4220 and DeltatarO strains – OD600, teichoic acid synthesis inhibitors, primary screen (AID 463173)
# Details: S. aureus RN4220 wild type/DeltatarO growth, OD600, 18 h, active compounds read low, screened at 18.75 µg/mL (by protocol)
row,SMILES,survival
1,Cc1cccc(NC(=O)c2oc3ccccc3c2NC(=O)c2cc(=O)c3ccccc3o2)c1,73%
2,Cc1cccc(NC(=O)CS(=O)(=O)c2cccc3nsnc23)c1,74%
3,Cc1n[nH]c(=S)n1CC1CCCO1 (stereo not drawn),77%
4,CCc1ccc2oc(-c3cccc(NC(=O)c4ccc(-c5cccc([N+](=O)[O-])c5)o4)c3)nc2c1,58%
5,Cc1ccc2oc(=O)c3cnn(CC(=O)N4CCN(c5cccc(C(F)(F)F)c5)CC4)c3c2c1,87%
6,CCCOc1ccc(C2c3c(oc4ccccc4c3=O)C(=O)N2c2nc(C)c(C(=O)OCC)s2)cc1 (stereo not drawn),60%
7,O=C(NC1CCCCC1)c1ccc(Cn2c(SCc3ccccc3F)nc3cccnc32)cc1,80%
8,Cc1ccc(CCNC(=O)CCSCc2ccc(Cl)cc2)cc1,82%
9,Cc1cccc(-c2noc(CN(C(=O)c3ccc(C)c(C)c3)C(C)C)n2)c1,-3% (active)
10,CCC(C(=O)NC1CCCCC1)n1c(SCc2ccc(F)cc2)nc2ccncc21 (stereo not drawn),73%
11,Cc1ccc(NC(=O)CSc2ccc(-c3cccs3)nn2)cc1Cl,111%
12,COc1cccc(N2CCN(C(=O)c3cc4c(=O)n(Cc5cccnc5)ccc4nc3C)CC2)c1,102%
13,CCN(CC)CCOC(=O)c1ccc(NC(=O)CCn2c(=O)oc3ccccc32)cc1,45% (active)
14,O=C(Nc1ccccc1Cl)c1cc2c(-c3ccccc3)nn(-c3ccccc3)c2s1,56%
15,CCOc1ccc(N2CC(c3nc4ccccc4n3Cc3cccc(C)c3)CC2=O)cc1 (stereo not drawn),42% (active)
16,COc1ccc(-c2cc(C(=O)Nc3c(Cl)cccc3Cl)no2)cc1OC,58%
17,O=C(O)CCCN1CCCC1=O,81%
18,CCOC(=O)c1c(NC(=O)COc2cccc(C)c2C)sc2c1CCCCC2,64%
19,COc1ccc(C2C=C(c3ccccc3)Nc3nc(NC(=O)c4ccc(C)cc4)nn32)cc1 (stereo not drawn),44% (active)
20,CCC(=O)N1c2ccccc2CC1C(=O)NCCN1CCN(c2cccc(C)c2C)CC1 (stereo not drawn),77%

row,SMILES,survival
1,O=C(CSc1nnc2c(n1)[nH]c1ccccc12)Nc1ccccc1,89%
2,Cc1ccc(N2C(=O)N(CC(=O)C(C)(C)C)c3ccccc3S2(=O)=O)cc1C,91%
3,CCOC(=O)c1[nH]c2c(c1Cc1ccccc1)C(=O)CC(c1ccccc1)C2 (stereo not drawn),64%
4,COc1ccc(N2CCN(C(=O)c3oc4ccccc4c3NC(=O)c3ccccc3OC)CC2)cc1,131%
5,Cc1cc(-c2nc3ncccc3o2)ccc1NC(=O)c1ccc(Br)cc1,174%
6,COc1ccc(NC(=O)CSc2cc(-c3ccccc3)nc(C)n2)cc1,94%
7,COc1ccc(OC)c(NC(=O)COCc2cc(-c3ccc(F)cc3)on2)c1,93%
8,COc1ccc2c(CNCc3ccc(Cl)cc3)c(C(=O)O)n(Cc3ccccc3C)c2c1,97%
9,COc1cccc(C(=O)Nc2ccc(-c3cc(C(F)(F)F)nn3-c3ccccc3)cc2)c1,46%
10,CC(C)(C)OC(=O)N1CCC(c2c(C(=O)NCc3ccco3)cnn2-c2ccc(F)cc2F)CC1,83%
11,Cc1cc2c(cc1S(=O)(=O)N(CCO)Cc1ccccc1)OCC(=O)N2,46% (active)
12,CC1CCN(C(=O)c2cnn(-c3ccc(Cl)cc3)c2C2CCN(C(=O)OC(C)(C)C)CC2)CC1,76%
13,CCc1ccc(CNC(=O)CN2C(=O)CCn3nc(-c4cn(C)c5ccccc45)cc32)cc1,81%
14,Cc1ccccc1CNC(=O)c1ccc(Cn2c(SCc3ccccc3)nc3cccnc32)cc1,0% (active)
15,CCOc1ccccc1NC(=O)c1ccc2c(Cl)c3c(nc2c1)CCCC3,35% (active)
16,CN(C)c1ccc(-c2nc3cnccn3c2Nc2cccc(C(F)(F)F)c2)cc1,83%
17,Cc1ccccc1C(=O)Nc1cccc(OCc2cc(=O)n3c4c(sc3n2)CCCC4)c1,101%
18,CCCCCNC(=O)CCCCCn1c(=O)[nH]c2ccsc2c1=O,81%
19,CCOc1ccccc1N1CC(c2nc3ccccc3n2CCCOc2ccccc2OC)CC1=O (stereo not drawn),76%
20,CC(Nc1ncnc2c1cnn2-c1cccc(Cl)c1)c1ccccc1 (stereo not drawn),124%

row,SMILES,survival
1,Cc1ccc(NS(=O)(=O)c2ccc3c(c2)CCCN3C(=O)C2CCC2)c(C)c1,85%
2,O=C(Nc1cccc(-c2nc3ccccc3o2)c1)C(F)(F)F,61%
3,O=C1CCN(Cc2ccccc2)C(=S)N1,49% (active)
4,FC(F)(F)c1cc(-c2ccccc2)nc2cc(-c3ccc(Br)cc3)nn12,42% (active)
5,CCOc1ccc(Br)cc1C1NC(=O)c2c(sc3c2CCN(C)C3)N1 (stereo not drawn),60%
6,Cc1nnsc1C(=O)Oc1ccc(C#N)cc1,89%
7,CCNC(=S)Nc1cc(-c2ccc(Cl)cc2)[nH]n1,20% (active)
8,N#Cc1c(-n2ncnc2-c2ccccc2Cl)sc2c1CCCCC2,26% (active)
9,CCCNC(=O)c1c(O)c2ccccc2n(C)c1=O,93%
10,COc1ccc(-c2nc(CSCC(=O)N3CCN(c4cc(Cl)ccc4C)CC3)c(C)o2)cc1,-4% (active)
11,Cc1ccc(CNC(=O)CCS(=O)(=O)c2cc3c4c(c2)CCN4C(=O)CC3)cc1,67%
12,Cc1cccc(-c2nc3c(cnn3-c3ccccc3)c(=O)n2-c2ccc(Cl)cc2)c1,56%
13,COc1ccc(OCCCn2c(C3CC(=O)N(c4ccc(F)cc4)C3)nc3ccccc32)cc1 (stereo not drawn),66%
14,COc1ccc(C(c2c(C)n(C)n(-c3ccccc3)c2=O)c2c(C)n(C)n(-c3ccccc3)c2=O)cc1O,84%
15,CC(CNC(=O)C1CCN(Cc2cc3ccccc3n2Cc2ccccc2)CC1)c1ccccc1 (stereo not drawn),47% (active)
16,CCCCNC(=O)c1ccc2c(c1)NC(=O)C(CS(=O)(=O)Cc1ccc(C)cc1)N2 (stereo not drawn),87%
17,COc1ccc(NC(=O)CSc2nnc3scc(-c4ccc(Cl)cc4)n23)cc1,95%
18,O=C1C2C(C(=O)N1CC1CCCO1)C1C=CC2C12CC2 (stereo not drawn),80%
